Results published in ChEMBL document CHEMBL3988442, “University of Dundee, Small-Polar-MMV Screening Library” (2021).

The compounds below were run against AMP-activated protein kinase, AMPK (Homo sapiens) (UniProt P54646+O43741+P54619+Q9UGJ0+Q9Y478+Q13131+Q9UGI9) (assay: AMP-dependent Kinase enzyme assay. An in vitro enzyme assay that detects ADP turnover that is directly proportional to AMPK activity. This uses naive AMPK that is activated during the assay with MK-8722). Conditions: 30 µM.
Format: functional
Parameters: scale not given: direction of the effect not stated beside the values
Compound `NC(=O)[C@@H]1Cc2ccccc2CN1CCC(=O)N1CCOCC1` has a Percent Effect of -7.78%. `CSc1ccc(NC(=O)Cn2cc(N)cn2)cc1` showed a Percent Effect of -79.3%. Compound `Cc1ccc(C)c(CC(=O)NC2CCCS(=O)(=O)C2)c1` (stereo not given) has a Percent Effect of -5.26%. In the case of `Cc1cc(NCCNc2cccnc2)nc(N)n1`, the Percent Effect is reported as -11.6%. In the case of `O=C(Cc1c(F)cccc1Cl)NC1CCCCNC1=O` (stereo not given), the Percent Effect is reported as 7.73%. For `c1csc(CN(Cc2ccsc2)CC2CCCO2)n1` (stereo not given), the Percent Effect was 5.59%. `CC(C)(C)c1nc(CC(=O)NCCC(=O)Nc2ccncc2)cs1` was tested, and the Percent Effect was -4.57%. In the case of `Cc1cccc(C)c1Oc1ncccc1CNC(=O)C1COC(=O)N1` (stereo not given), the Percent Effect is reported as -10.7%. Work on `CCc1nc(CCNc2ncccn2)sc1C` yielded a Percent Effect of -7.35%. With `CC(C)(C)C(NC(=O)CCCS(C)(=O)=O)c1ccc(F)cc1F` (stereo not given) the Percent Effect was 7.18%. `OCCOCCNCC1(c2ccc(F)cc2)CCOC1` (stereo not given) showed a Percent Effect of -5.55%. `COCCCNC(=O)Cc1nc(-c2ccncc2)n[nH]1` gave a Percent Effect of 14.5%. For `CCS(=O)(=O)N1Cc2ccccc2CC1C(=O)OCc1c(C)noc1C` (stereo not given), the Percent Effect was -0.838%. Compound `Cc1ccsc1C(=O)NCc1ccnc(C2CCCOC2)n1` (stereo not given) has a Percent Effect of 11.8%. Compound `CN1N=C(C(=O)NCCc2ccc(OC3CCCC3)cc2)CCC1=O` has a Percent Effect of -0.783%. In the case of `COCCN(Cc1sccc1C)C(=O)COc1ccccc1O`, the Percent Effect is reported as 2.3%. `O=C1NCC(C(=O)NCc2ccccc2CN2CCOCC2)N1` (stereo not given) gave a Percent Effect of -5.09%. Work on `COc1ccc(OC)c(S(=O)(=O)NC(=O)C(C)OC)c1` (stereo not given) yielded a Percent Effect of -3.05%. With `O=C(NCc1ccco1)N1CCC(n2cc(-c3ccccn3)nn2)CC1` the Percent Effect was 0.674%. For `CCNC(=O)C1CCN(Cc2ccc(C(=O)Nc3nnc(C)s3)cc2)C1` (stereo not given), the Percent Effect was -2.87%. `CC(C)[C@@H]1CN(Cc2cnc3c(S(C)(=O)=O)cnn3c2)C[C@H]1N(C)C` showed a Percent Effect of -8.81%. With `CN1CCN(C)C(CNc2c(C#N)cnc3ccc(Cl)cc23)C1` (stereo not given) the Percent Effect was 8.02%. With `O=C(NCC1CCS(=O)(=O)C1)N(Cc1ccco1)C1CC1` (stereo not given) the Percent Effect was -4.86%. `CCOCCN1CCN(c2ncccc2C#N)CC1CC` (stereo not given) was tested, and the Percent Effect was 4.43%. `Cc1cnc(C(=O)NCC2CCOc3ccccc3C2)cn1` (stereo not given) showed a Percent Effect of -2.4%. `Cc1ccc(S(=O)(=O)Cc2nnc(C)n2C)cc1` gave a Percent Effect of 6.55%. With `CN(Cc1cccc(-n2cccn2)c1)Cc1c[nH]cn1` the Percent Effect was -6.63%. Work on `O=C(CC1CC1)N1C[C@@H](O)[C@H](N2CCN(c3ccccc3)CC2)C1` yielded a Percent Effect of -9.15%. In the case of `OCCc1ncnn1Cc1cccc(Cl)c1`, the Percent Effect is reported as 32.2%. For `NC(=O)C1CCN(c2ncccc2C(=O)N2CCc3ccccc32)C1` (stereo not given), the Percent Effect was 2.58%. With `CN(C)CCNC(=O)CCC1CCN(C(=O)c2ccc(O)cn2)CC1` the Percent Effect was 7.4%. With `Cc1cc(NC(C)c2csc(C)n2)n2nc(C)c(C)c2n1` (stereo not given) the Percent Effect was 10%. Compound `COc1ncnc(N)c1CNCCc1ccc(-n2cccn2)cc1` has a Percent Effect of 6.72%. For `Cc1csc(NC(=O)NCCCN2CCC(C(N)=O)CC2)n1`, the Percent Effect was 1.03%. `NC(=O)c1ccnc(N2CCCC(CO)(Cc3ccccc3)C2)c1` (stereo not given) showed a Percent Effect of 11.6%. Work on `CCn1ncnc1C(C)Nc1cc(C2CCNCC2)nc(C)n1` (stereo not given) yielded a Percent Effect of -7.46%. Compound `O=C1OCCCN1Cc1nc(-c2ccncc2)no1` has a Percent Effect of -2.07%. `O=C(O)CN(Cc1ccsc1)CC1CCCO1` (stereo not given) gave a Percent Effect of 10.1%. Work on `Cc1nc2n(n1)CC(NCc1c(Cl)ccc3cccnc13)CC2` (stereo not given) yielded a Percent Effect of 11.7%. Work on `Cc1cc(-c2cnc(N3CCCC3)nc2C(C)C)on1` yielded a Percent Effect of 16.6%.
